About 64,000 (15%) of roughly 420,000 compounds were called active. Not shown: some 27% with an inconclusive outcome. The call rests on the fitted dose curve; in most records, active means well fitted inhibition curve with a large enough effect; inconclusive means small, poorly fitted or top-dose-only effect; inactive means flat fitted curve, though single readings scatter. Only a sample is shown. A call without a number means that no potency is given here.
experiment: qHTS for Inhibitors of human tyrosyl-DNA phosphodiesterase 1 (TDP1): qHTS in cells in absence of CPT; settings: DT40 Tdp1-/- hTDP1 cells, no CPT, ATP luminescence, 48 h; activity change, negative = growth inhibition: at 46.2 µM (top of the series); further: nearly all actives have a fitted effect of over 55% in size
Summary of the method: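 Readout: luminescence from CellTiter-Glo after 30 min in the dark at RT. Cells: DT40 Tdp1-/- with stable hTDP1, 400/well. Exposure: compounds alone, ≥48 hr, 37 °C.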
Potency means the concentration at half of the fitted maximal effect.

Compound	Potency
Cc1cc2nc(-c3ccc(NC(=O)c4cc5ccccc5o4)cc3)oc2cc1C	inactive
Nc1cccc(OCCCCCOc2cccc(N)c2)c1	16.4 µM (active)
CC(C)C(NS(=O)(=O)c1cccs1)C(=O)Nc1nc(C(C)(C)C)cs1 (stereo not drawn)	23.1 µM (active)
C[C@H]1CN([C@@H](C)CO)C(=O)CCCn2cc(nn2)CO[C@@H]1CN(C)C(=O)Nc1ccccc1	inactive
O=C1CC(c2cccc(Br)c2)C2=C(CCCC2=O)N1 (stereo not drawn)	inactive
Cc1ccc(C(CNC(=O)Nc2ccccc2)N2CCN(C)CC2)cc1 (stereo not drawn)	inactive
O=C(Nc1nnc(-c2ccccc2F)s1)c1ccccc1F	inactive
Cc1c(C(=O)Nc2cccc(S(=O)(=O)N3CCOCC3)c2)oc2ccccc12	20.6 µM (active)
Cc1cccc(N2CCN(C(=O)c3cnc(N4CCCC4)nc3C)CC2)c1C	20.6 µM (active)
Cc1c(Cl)c([N+](=O)[O-])nn1CCCC(=O)NC(C)c1ccccc1 (stereo not drawn)	inactive
CC(NC(=O)COC(=O)c1ccc(Cl)cc1O)c1ccc(F)cc1 (stereo not drawn)	inactive
CC(C)Oc1ccc(CCc2nnc(SCC(=O)O)n2-c2ccccc2)cc1	inactive
Cc1cc(-c2ccccc2)nc(N2CCC(C(=O)NC34CC5CC(CC(C5)C3)C4)CC2)n1	inactive
CCOc1cc(S(=O)(=O)NC2CC(C)(C)NC(C)(C)C2)ccc1F	inactive
COc1ccccc1NC(=O)CCCc1c[nH]c2ccccc12	inactive
CCn1c(SCC(=O)NC2CC2)nnc1-c1ccccn1	inactive
CC1(C)c2[nH]c3ccccc3c2C[C@H]2C(=O)N(N)CC(=O)N21	inactive
O=C(CN1CCN(c2ccc(O)cc2)CC1)Nc1cc(S(=O)(=O)N2CCOCC2)ccc1Cl	13 µM (active)
O=C1NC(c2cccc(Cl)c2)Nc2ccccc21 (stereo not drawn)	16.4 µM (active)
Cc1nnc2n1N=C(c1ccc3c(c1)NC(=O)CO3)CS2	inactive
COc1ccc(CC(=O)Nc2cc(S(=O)(=O)N3CCCCC3)ccc2N2CCN(C)CC2)cc1	inactive
COc1ccccc1C(=O)NCC(=O)OCC(=O)Nc1nnc(-c2ccccc2)o1	inactive
Cc1ccc(OCCCn2c(=O)oc3ccccc32)cc1	inactive
CC(C)Nc1nnc(SC(C)C(=O)N(C)C2CCCCC2)s1 (stereo not drawn)	inactive
COc1cc2ccccc2cc1C(=O)Nc1cccc(-c2nc3ccccc3o2)c1	20.6 µM (active)

Compound	Potency
CCOC(=O)NC(=O)CSc1nnc(SCCC(=O)O)s1	inactive
CCOC(=O)N1CCN(C(=O)C(=O)Nc2sc3c(c2C#N)CC(C)(C)OC3)CC1	inactive
Cc1nc(N=C(N)N)nc2c(C)cccc12	20.6 µM (active)
CC(C)C1Nc2c(C(=O)O)cccc2C(Nc2ccccc2C(=O)O)C1(C)C (stereo not drawn)	inactive
Cc1ccc2nc3c(cc(C(=O)NC4CCCCC4)c(=N)n3C(C)C)c(=O)n2c1	inactive
O=C(NNC(=O)C1CCN(c2ncccn2)CC1)c1ccccc1	inactive
O=C(NC1CCCCC1)C1CCCN(S(=O)(=O)c2cccs2)C1 (stereo not drawn)	inactive
COc1ccccc1CNc1ncncc1-c1cccc(NS(C)(=O)=O)c1	inactive
CSCC(NS(=O)(=O)c1ccc(C)cc1)C(=O)O (stereo not drawn)	inactive
COc1ccc(CCNC(=O)c2ccc(CSCc3ccc(C)cc3)o2)cc1OC	23.1 µM (active)
Cc1cc(C)cc(NC(=O)CN2C(=O)c3ccccc3C2=O)c1	inactive
O=Cc1cn(CCOc2ccc(F)cc2)c2ccccc12	11.6 µM (active)
COC(=O)COc1ccc(S(=O)(=O)Nc2ccc(NC(C)=O)cc2)cc1	inactive
COc1cc(OC)c(C2C=C(C(=O)O)Nc3ncnn32)cc1OC (stereo not drawn)	inactive
CC1Cc2[nH][nH]c(=O)c2C(C2CCCC2)O1 (stereo not drawn)	inactive
COc1ccc(C(=O)Nc2nc(-c3ccc(S(=O)(=O)N4CCOCC4)cc3)cs2)cc1	20.6 µM (active)
Cc1onc(C(=O)NN)c1-c1csc(COc2ccccc2)n1	inactive
O=C(NCc1cccs1)C(=O)NCC1OCCCN1S(=O)(=O)c1ccc(F)cc1 (stereo not drawn)	inactive
CC1CN(c2cc(=O)n(Cc3ccc(F)cc3)c(=O)[nH]2)CC(C)O1 (stereo not drawn)	inactive
CC(=O)c1nn(-c2ccc(OC(F)(F)F)cc2)nc1Nc1ccccc1	inactive
O=C(Nc1ccccc1C(=O)N1CCOCC1)c1ccc(Cl)cc1	inactive
Cc1ccc(C(=O)Cn2cccn2)cc1	inactive
Cc1cc(N2CCCC2=O)cc(C)c1S(N)(=O)=O	inactive
O=C(Nc1ccc2c(c1)CCC2)c1cccc(S(=O)(=O)Nc2ccccc2Cl)c1	inactive
O=C(c1c(Cl)cccc1Cl)N1CCN(c2cccc3[nH]ccc23)CC1	inactive

Compound	Potency
O=c1c(-c2ccc(F)cc2)nc2cnc(N3CCOCC3)nc2n1-c1ccccc1	inactive
CCOC(=O)c1ccc(N2C(=O)CC(Sc3nc(O)c(CC)c(=O)[nH]3)C2=O)cc1 (stereo not drawn)	inactive
CCN(CC)CCn1cnc2c1c(=O)n(CCOC(=O)c1cc(OC)c(OC)c(OC)c1)c(=O)n2C	inactive
COc1ccc(CCNC(=O)C(=O)NCc2ccccc2C)cc1OC	inactive
C=CCn1c(COc2ccccc2F)nnc1SCC(=O)N1CC(=O)Nc2ccccc21	inactive
O=[N+]([O-])/C=C/c1ccc2c(ccn2Cc2ccccc2)c1	4.11 µM (active)
CCOc1ccc(S(=O)(=O)NCCC(=O)NNC(=O)c2ccc(F)cc2)cc1	inactive
CCn1c(=S)sc2c(=O)n(CC(=O)Nc3ccc(OC)cc3)c(C)nc21	inactive
CC(C)Cn1c(CCC(=O)O)ccc1-c1cccs1	inactive
COc1ccc(CCc2nc(-c3cccs3)no2)cc1	inactive
Cc1cc([N+](=O)[O-])nn1CCCC(=O)Nc1cccnc1Cl	inactive
N#Cc1cccc(CSc2nnc(CCCO)n2-c2ccccc2)c1	inactive
Cc1ccc(NC(=O)CCN2C(=O)c3ccccc3C2=O)cc1C	inactive
Cc1cccc(C)c1NC(=O)CN1C(=O)C(C)Oc2ccccc21 (stereo not drawn)	inactive
O=C(CN1C(=O)CCn2nc(-c3ccccc3)cc21)NCc1ccccc1	inactive
NC(=O)C1CCN(C(=O)/C(=C/c2ccco2)NC(=O)c2ccccc2)CC1	inactive
COc1cc(OC)c(NC(=O)c2ccc(Br)o2)cc1Cl	inactive
CC(=O)NCCc1ccc(S(=O)(=O)N(C)C2CCS(=O)(=O)C2)cc1 (stereo not drawn)	inactive
C#CCOc1ccc(C2CC(=O)Nc3c2c(C)nn3-c2nc(C)cc(C)n2)cc1 (stereo not drawn)	20.6 µM (active)
CC(C)(C)CC(=O)Nc1nc(C(N)Cc2ccc(C(F)(F)F)cc2)cs1 (stereo not drawn)	16.4 µM (active)
Brc1cccc(-c2nnc3n2CCC3)c1	inactive
CC(C)S(=O)(=O)c1csc(NC(=O)Nc2ccc(Cl)cc2)c1Cl	16.4 µM (active)
Cn1cncc1COC(=O)c1ccc(Cl)cc1	inactive
